HT1080 IDH1KD tx – kills HT-1080 cells with IDH1 knockdown; HT-1080 IDH1 knockdown viability, ATP luminescence, 48 h; Potency, µM (titrated, usually from 46.1 µM), for the others: at the top dose activity, negative = toxicity, hits mostly cytotoxic; 2% of 360,000 active; AID 686971;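 further: potency means the concentration at half of the fitted maximal effect; 0% = DMSO wells and -100% = cell-free medium wells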
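IDH1KD HT-1080 cells, 750/well, RPMI + 5% FBS; compound pinned after 2 h settling; 48 h, 37 °C; CellTiter-Glo luminescence; % activity normalised to DMSO and no-cell wells; curves fitted, classed by r2 and efficacy.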
DT40 TDP1 no CPT – qHTS for Inhibitors of human tyrosyl-DNA phosphodiesterase 1 (TDP1): qHTS in cells in absence of CPT. DT40 Tdp1-/- hTDP1 cells, no CPT, ATP luminescence, 48 h. Potency, µM (top dose mostly 46.2 µM), inactives show at the top dose activity change, negative = growth inhibition, usual class: inhibitors. 15% of 420,000 active; further: potency means the concentration at half of the fitted maximal effect; nearly all actives have a fitted effect of over 55% in size
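Cells were dispensed at 400 per well, compounds added by pin tool, plates incubated ≥48 hr at 37 °C, then CellTiter-Glo added for 30 min at room temperature before luminescence reading. Line: DT40 Tdp1-/- complemented with hTDP1; camptothecin omitted.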
HT1080-NT tox – kills 2HG-producing HT-1080-NT fibrosarcoma cells | 1.6% of 360,000 active | Potency, µM (titrated, usually from 46.1 µM), for inactives: at the top dose activity, negative = less viability, actives largely listed as cytotoxic | HT-1080-NT fibrosarcoma viability, CellTiter-Glo ATP luminescence, 48 h;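 further: NT is the 2HG producing partner of a matched IDH1 knockdown line; potency means the concentration at half of the fitted maximal effect; 0% = DMSO-treated cells and -100% = media-only wells without cells; nearly all actives have a fitted effect of over 55% in size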
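Toxicity toward the 2HG-producing NT line was scored as %Activity, normalised to DMSO and no-cell wells, from CellTiter-Glo luminescence after 48 hours' treatment.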
ELG1 DNA repair – ELG1-dependent DNA repair inhibition | HEK293T ELG1-luciferase reporter, luminescence, 16 h; DNA damage induced by 5-fluorouridine | Potency, µM (top dose mostly 46.1 µM), for the others: at the highest dose activity change, negative = inhibition, actives largely listed as inhibitors | 2.3% of 330,000 active | AID 504467; further: potency means the concentration at half of the fitted maximal effect; nearly all actives have a fitted effect of over 55% in size
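5-Fluorouridine DNA damage + compound/DMSO, 2,000 cells/well, 16 h, 37 °C/5% CO2. ONE-Glo, 30 min RT, luminescence. Readout = decrease in reporter signal.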
TDP1 cell CPT – growth inhibition of DT40 Tdp1-/-;hTDP1 cells with camptothecin (screen for TDP1 inhibitors). Potency, µM (titrated, usually from 46.2 µM), without a hit: at the highest dose activity change, negative = growth inhibition, hits mostly inhibitors. AID 686979. chicken DT40 Tdp1-/-;hTDP1 cells + 20 nM CPT, ATP luminescence, 48 h. 12% of 420,000 active; further: potency means the concentration at half of the fitted maximal effect; nearly all actives have a fitted effect of over 55% in size
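Chicken DT40 Tdp1-/- cells stably complemented with human TDP1 were seeded at 400 cells/well in medium containing 20 nM camptothecin, exposed to pin-transferred compounds, and grown at 37 °C for at least 48 hr. Viability was read as ATP luminescence.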
IL1B secr inh – blocks inflammasome-driven IL-1 beta release. THP-1 LPS/ATP IL-1B secretion, AlphaLISA, 16 h; hits give low values. activity change, % at 57.5 µM. 4.7% of 360,000 active; in the data active means activity change below about -50%; inconclusive means mostly about -30% to -49%
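Secreted IL-1B measured by AlphaLISA bead assay after 16 h compound exposure of THP-1 cells; compounds (final up to 57.5 uM) added 1 h before LPS (250 ng/mL) and ATP (1.25 mM) stimulation; lower signal means less secretion.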
* marks the source's active call; other numbers are inactive results; i = inactive; ? = inconclusive; nt = not tested or not shown; [ ] = dose if it differs, or a comment. An excerpt weighted towards active compounds, which were near 19% of everything screened. Unless noted, the call rests on the fitted dose curve; in most records, active means well fitted curve in the direction sought with a large enough effect; inconclusive means small, poorly fitted or top-dose-only effect, or another doubt; inactive means no such curve, though single readings can be large; an effect the other way counts as inactive or inconclusive. Unless noted, on the % scale 0 is the no-effect control and ±100 the full control effect.

SMILES	HT1080 IDH1KD tx	DT40 TDP1 no CPT	HT1080-NT tox	ELG1 DNA repair	TDP1 cell CPT	IL1B secr inh
COc1cc(S(=O)(=O)Nc2cccc3cn[nH]c23)c(OC)cc1Cl	-4%	10%	-19%	-9%	-12%	29
O=C(C1CC(=O)N(C2CCCC2)C1)N1CCN(c2ccccc2)CC1 (stereo unspecified)	27%	0%	17%	-4%	-6%	i
Cc1ccc(C)c(S(=O)(=O)N2CCN(C(=O)[C@H](C)N3C(=O)C4CC=CCC4C3=O)CC2)c1 (stereo partly specified)	1%	-27%	18%	2%	-14%	-3
Oc1ccc2ccccc2c1/C=N/Nc1ccccc1	-17%	2%	-18%	?	6%	1
CC(=O)N1CCC(N(C(=O)Nc2ccc(C)c(C)c2)C2CCCC2)CC1	-16%	-15%	-2%	21%	-15%	6
CCOC(=O)c1noc2ncnc(N3CCN(c4ccccc4OC)CC3)c12	nt	2.9µM*	nt	nt	4.6µM*	nt
CCOc1ccc(-n2c(=O)c3ccccc3c3ccccc3c2=O)cc1	1%	3%	-11%	11%	3%	nt
Cc1cccc(C(C)C)c1NC(=O)C1CCCN1S(=O)(=O)c1cccc2nsnc12 (stereo unspecified)	nt	15µM*	nt	nt	23µM*	nt
CNC(=O)c1ccsc1NC(=O)c1ccc2c(c1)CCCC2	-9%	?	-18%	?	?	-55*
O=C(NCc1ccc(F)cc1)c1ccc2c(c1)nc1n2CCCCC1	nt	?	nt	nt	-29%	nt
COc1cc(OC)cc(C(=O)Nc2ccc(C(=O)Nc3ccccc3OC)cc2)c1	?	?	-23%	16µM*	?	?
C/C(=N\NC(=O)Cc1ccc(Cl)cc1)c1ccc(F)cc1	3%	?	-4%	-9%	-13%	-7
C[C@@H]1CN([C@H](C)CO)C(=O)c2cccc(NC(=O)Nc3ccc(F)cc3)c2O[C@H]1CN(C)C(=O)Nc1ccc(C(F)(F)F)cc1	?	?	?	6.5µM*	?	-70*
CCCN(CCC)CCNC(=O)c1nn(C)c2c1CS(=O)(=O)c1ccccc1-2	nt	-11%	nt	nt	2%	nt
CCOCC(=O)Nc1nc2ccc(OC)cc2s1	0%	?	6%	?	?	-3
COc1cccc(-c2cc3nc(-c4ccccc4)cc(N4CCCC(O)C4)n3n2)c1 (stereo unspecified)	?	?	?	16µM*	?	?
Cc1occc1C(=O)N=Nc1c(O)n(C)c2ccccc12	-3%	?	-2%	?	-11%	-1
CC(=NNC(=S)N(Cc1ccccn1)Cc1ccccn1)c1cnccn1	0.58µM*	0.82µM*	?	nt	0.58µM*	104
COc1ccc(CNC(=O)COC(=O)c2c(-c3c(F)cccc3Cl)noc2C)cc1OC	4%	?	-6%	-28%	?	-8
CCN1C(=O)C(Cc2nc3ccccc3c(=O)n2C)c2cc(C)ccc21 (stereo unspecified)	nt	26µM*	nt	nt	?	nt
Cc1ccc(NC(=O)COc2coc(CN3CCc4ccccc4C3)cc2=O)c(C)c1	-1%	?	-9%	?	?	-9
Cc1ccc(NC(=O)c2ccc(-c3nn(C)c(=O)c4ccccc34)cc2)c(C)c1	5%	-17%	13%	-30%	?	1
COc1ccc(F)c(CN2CCCC(CO)(Cc3cccc(Cl)c3)C2)c1 (stereo unspecified)	-11%	?	-8%	5%	?	-7
CCc1ccc(-n2nc(C)c3c(C)cc(=O)n(CC(=O)NCc4ccc(C)cc4)c32)cc1	nt	?	nt	nt	-29%	nt
COc1ccc(C)cc1S(=O)(=O)N1CCN(C(=O)c2ncoc2-c2ccc(F)cc2)CC1	-5%	?	1%	0%	-4%	21
SMILES	HT1080 IDH1KD tx	DT40 TDP1 no CPT	HT1080-NT tox	ELG1 DNA repair	TDP1 cell CPT	IL1B secr inh
COc1ccc(C2(CNC(=O)c3cccc([N+](=O)[O-])c3)CCCCC2)cc1OC	-7%	10µM*	-4%	?	16µM*	-7
COc1ccc(/C(C)=N/Nc2ncc(Cl)cc2Cl)c(O)c1	?	0.0082µM*	4.6µM*	16%	?	-18
Cn1cnnc1SCc1ccc(C(=O)N=Nc2c(O)n(Cc3ccc(Cl)cc3)c3ccccc23)cc1	-30%	10µM*	-18%	9.2µM*	21µM*	?
Cc1ccc(S(=O)(=O)N2CCC(C(=O)N3CCc4ccccc43)CC2)cc1C	-3%	18µM*	-7%	12%	?	-2
CN(c1ccc(C(=O)NCc2ccccc2)cc1)S(C)(=O)=O	-12%	-10%	-5%	28%	-19%	0
CC(O)CN(C)C (stereo unspecified)	nt	-9%	nt	nt	14%	nt
CCCCn1c(N)c(N(CCOC)C(=O)c2cccc(-n3cnnn3)c2)c(=O)[nH]c1=O	-1%	-16%	-15%	1%	-9%	4
CCN(CC(=O)NCc1ccc(F)cc1)C(=O)COc1ccccc1[N+](=O)[O-]	5%	26%	0%	26%	-25%	24
Cc1ccc(OCC(=O)N(Cc2ccco2)Cc2ccco2)cc1	nt	16µM*	nt	nt	?	nt
CCCOc1ccc(NC(=O)CC2C(=O)N(CC)C(=S)N2Cc2cccs2)cc1 (stereo unspecified)	20µM*	?	?	-8%	?	-4
CC1(C)COC(c2cc([N+](=O)[O-])ccc2Cl)=N1	1%[9.24 µM]	3%	6%	5%	-1%	-9
COc1ccc2nc(C)cc(N3CCN(S(=O)(=O)c4ccccc4F)CC3)c2c1	-4%	3.3µM*	-11%	?	?	?
CSc1ccc(C2c3c(oc4cc(C)cc(C)c4c3=O)C(=O)N2CCO)cc1 (stereo unspecified)	nt	23µM*	nt	nt	?	nt
O=C1c2cccc3cccc(c23)C(=O)N1CCN1CCN(CC(O)COc2ccc3ccccc3c2)CC1 (stereo unspecified)	?	10µM*	?	9.2µM*	18µM*	-2
O=C(c1cc([N+](=O)[O-])cc([N+](=O)[O-])c1)N(Cc1nnc(-c2ccccc2Cl)o1)C1CC1	-1%	18µM*	1%	?	?	26
COc1ccc(-c2[nH]ncc2/C=N\NC(=O)c2ccc(C(C)(C)C)cc2)cc1OC	?	26µM*	-41%	-24%	?	0

High-throughput results deposited in PubChem BioAssay by National Center for Advancing Translational Sciences (NCATS).
